Active and inactive are the calls of the source. Unless noted, no rule for the calls is given here.
Columns and labels:
[1] = compound effects on lung adenocarcinoma cell viability – A549, calcein-AM fluorescence, 48 h, basal, profiling panel (AID 1162); details: higher = more signal; also: test concentration not given here
[2] = compound effects on differentiated 3T3-L1 adipocyte viability – cell-based, 3T3-L1 adipocytes, calcein-AM fluorescence, 48 h, basal, profiling panel (AID 1163); details: 3T3-L1 adipocytes viability, higher = more signal; also: test concentration not given here
[3] = compound effects on hepatocellular carcinoma cell viability – HepG2, calcein-AM fluorescence, 48 h, basal, profiling panel (AID 1164); details: higher = more signal; also: test concentration not given here
[4] = compound effects on multiple myeloma cell viability – MM1S, calcein-AM fluorescence, 48 h, basal, profiling panel (AID 1165); details: higher = more signal;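 also: viability of MM1S multiple myeloma cells under basal unstimulated conditions; test concentration not given here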
[5] = calcein-AM signal in unstimulated myeloma cells – cell-based, calcein-AM fluorescence, 48 h, PK04 Diversity Set, profiling panel (AID 1166); details: RPMI8226 myeloma viability, higher = more signal;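 also: cells grown under basal conditions without added stimulus; test concentration not given here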
[6] = JC-1 mitochondrial signal, unstimulated HepG2 cells – cell-based, JC-1 fluorescence, 24 h, 100 nL compound, profiling panel (AID 1167); details: HepG2 mitochondrial potential, higher = more signal; also: test concentration not given here
[7] = JC-1 mitochondrial signal, unstimulated adipocytes – cell-based, JC-1 fluorescence, 3T3-L1 adipocytes, 24 h, 100 nL compound, profiling panel (AID 1168); details: JC-1 mitochondrial fluorescence, higher = more signal, called active from +8 up or from −8 down; also: test concentration not given here
[8] = JC-1 mitochondrial signal, unstimulated myeloma cells – cell-based, JC-1 fluorescence, RPMI8226, 24 h, 100 nL compound, profiling panel (AID 1169); details: JC-1 mitochondrial potential fluorescence, higher = more signal; also: test concentration not given here
[9] = JC-1 mitochondrial signal, unstimulated MM1S myeloma – cell-based, JC-1 fluorescence, 24 h, 100 nL compound, profiling panel (AID 1170); details: MM1S mitochondrial potential, higher = more signal; also: test concentration not given here
[10] = resazurin metabolic signal in A549 cells – cell-based, resazurin fluorescence, 24 h, PK04 Diversity Set, profiling panel (AID 1171); details: A549 viability, higher = more signal, called active from +8 up or from −8 down; also: test concentration not given here
[11] = resazurin metabolic signal in HepG2 cells – cell-based, resazurin fluorescence, 24 h, PK04 Diversity Set, profiling panel (AID 1172); details: HepG2 viability, higher = more signal; also: test concentration not given here
[12] = budding yeast growth changes without added modifier – OD600, strain BY4716, 24 h, basal condition, primary screen (AID 1173); details: S. cerevisiae BY4716 growth, OD600, 24 h; higher = more signal, called active from +8 up or from −8 down
[13] = viability profiling in MM1S myeloma cells – cell-based, resazurin fluorescence, basal, 24 h, PK04 Diversity Set, profiling panel (AID 1174); details: higher = more signal, called active from +8 up or from −8 down; also: test concentration not given here
[14] = target: Dihydroorotate dehydrogenase (quinone), mitochondrial (Plasmodium falciparum (isolate 3D7)) (UniProt Q08210); test: inhibition of P. falciparum DHODH – biochemical, C-terminal His tag, absorbance 600 nm, primary screen (AID 1175); details: PfDHODH enzyme, DCIP absorbance 600 nm; higher = more signal, called active from +8 up or from −8 down;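 also: recombinant parasite enzyme with a five histidine tag at its C terminus; test concentration not given here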
[15] = inhibition of PAO1 biofilm formation – strain PAO1, LB-PBS medium, absorbance 600 nm, primary screen (AID 1176); also: test concentration not given here; details: P. aeruginosa PAO1 growth/biofilm, A600, 12 h; higher = more signal
[16] = growth modulation of vineyard yeast isolate – strain RM11-1a, OD600, basal, 24 h, primary screen (AID 1177);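 also: cultures grown under basal conditions with no added stressor; test concentration not given here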; details: S. cerevisiae RM11-1a growth, OD600, 24 h; higher = more signal, called active from +8 up or from −8 down
[17] = growth of efflux-deficient E. coli DRC39 – strain DRC39, OD650, 24 h, E. coli filamentation inducers, primary screen (AID 1178);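 also: growth measured as culture turbidity by optical density at 650 nm; test concentration not given here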; details: E. coli DRC39 acrAB, higher = more signal, called active from +8 up or from −8 down
[18] = growth of efflux-deficient E. coli DRC39 – strain DRC39, OD650, 48 h, E. coli filamentation inducers, primary screen (AID 1179);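 also: screen aims at cell division blockers that make cells filament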; details: E. coli DRC39 delta-acrAB growth, higher = more signal, called active from +8 up or from −8 down
[19] = viability profiling in RPMI8226 myeloma cells – cell-based, resazurin fluorescence, basal, 24 h, PK04 Diversity Set, profiling panel (AID 1180); details: higher = more signal;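 also: RPMI8826 multiple myeloma cell line at 5000 cells per well; test concentration not given here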
[20] = target: E3 ubiquitin-protein ligase XIAP (Homo sapiens) (UniProt P98170); test: small molecules binding XIAP protein – biophysical, small-molecule microarray, fluorescence 635 nm, primary screen (AID 1181); details: higher = more signal;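 also: score merges 667 nm emission and signal to noise over triplicate slides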
Chain of E3 ubiquitin-protein ligase XIAP (Homo sapiens) (P98170 whole entry, looked up): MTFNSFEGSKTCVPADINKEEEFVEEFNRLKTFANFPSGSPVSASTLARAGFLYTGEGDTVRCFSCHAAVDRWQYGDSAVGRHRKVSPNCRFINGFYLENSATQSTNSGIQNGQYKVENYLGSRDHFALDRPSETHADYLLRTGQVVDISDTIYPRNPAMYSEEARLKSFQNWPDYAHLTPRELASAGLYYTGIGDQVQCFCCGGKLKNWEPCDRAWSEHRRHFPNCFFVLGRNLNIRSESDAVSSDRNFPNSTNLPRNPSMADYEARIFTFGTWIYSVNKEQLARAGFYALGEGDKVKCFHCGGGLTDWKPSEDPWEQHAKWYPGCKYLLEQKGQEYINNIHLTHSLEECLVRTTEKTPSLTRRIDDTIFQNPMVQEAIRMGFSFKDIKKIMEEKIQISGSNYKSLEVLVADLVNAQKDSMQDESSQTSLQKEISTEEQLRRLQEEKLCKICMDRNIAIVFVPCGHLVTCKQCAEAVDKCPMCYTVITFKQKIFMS

Chain of Dihydroorotate dehydrogenase (quinone), mitochondrial (Plasmodium falciparum (isolate 3D7)) (Q08210 whole entry, looked up): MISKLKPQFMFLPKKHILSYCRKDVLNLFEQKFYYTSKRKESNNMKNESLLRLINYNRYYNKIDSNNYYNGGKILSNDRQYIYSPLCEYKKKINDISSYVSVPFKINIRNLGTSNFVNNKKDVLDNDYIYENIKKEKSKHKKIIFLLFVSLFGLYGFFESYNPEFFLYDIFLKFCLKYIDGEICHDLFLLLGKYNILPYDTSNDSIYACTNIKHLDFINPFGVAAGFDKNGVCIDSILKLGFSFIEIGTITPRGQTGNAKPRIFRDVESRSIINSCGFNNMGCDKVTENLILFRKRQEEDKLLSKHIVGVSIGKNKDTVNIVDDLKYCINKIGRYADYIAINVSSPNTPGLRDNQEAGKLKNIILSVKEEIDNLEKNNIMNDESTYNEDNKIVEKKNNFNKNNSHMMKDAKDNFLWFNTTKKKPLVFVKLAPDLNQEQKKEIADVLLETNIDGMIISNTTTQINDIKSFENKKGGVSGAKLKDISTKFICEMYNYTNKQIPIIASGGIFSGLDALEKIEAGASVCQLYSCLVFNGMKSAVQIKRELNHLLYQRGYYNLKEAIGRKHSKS

| Structure (SMILES) | z-score [1] | z-score [2] | z-score [3] | z-score [4] | z-score [5] | z-score [6] | z-score [7] | z-score [8] | z-score [9] | z-score [10] | z-score [11] | z-score [12] | z-score [13] | composite z-score [14] | z-score [15] | z-score [16] | z-score [17] | z-score [18] | z-score [19] | composite z-score [20] |
| --- | --- | --- | --- | --- | --- | --- | --- | --- | --- | --- | --- | --- | --- | --- | --- | --- | --- | --- | --- | --- |
| CCCCC(=C=CC[C@H](O)c1cccc(OCCO)c1)C[C@H](O)c1cc(Cl)cc(Cl)c1O | 0.827 | -0.241 | 0.358 | -3.12 | -1.24 | 0.0773 | 0.309 (inactive) | -0.00147 | -1.05 | 1.57 (inactive) | 1.89 | -2.65 (inactive) | 0.356 (inactive) | 0.189 (inactive) | 0.318 (inactive) | 0.275 (inactive) | 1.07 (inactive) | 0.923 (inactive) | 0.242 | -0.206 |
| [N-]=[N+]=Nc1ccccc1C[C@@]1(C(=O)NCc2ccccc2)N=C(c2ccc(OCCCO)cc2)O[C@@H]1c1ccccc1 | -1.36 | 0.902 | -1.78 | -2.51 | -3.76 | 1.45 | -0.739 (inactive) | -1.3 | -0.738 | 0.808 (inactive) | 0.508 | -0.0233 (inactive) | -1.71 (inactive) | 0.889 (inactive) | 2.51 (inactive) | 1.17 (inactive) | 0.712 (inactive) | -0.489 (inactive) | -0.564 | 0.204 |
| O=C1NC(=O)C2C1C=CC(C(O)C(c1ccccc1)c1ccccc1)N2Nc1ccccn1 (stereo not given) | 0.795 | -0.46 | 0.605 | 0.332 | 0.077 | 0.176 | -0.219 (inactive) | 0.432 | 0.525 | -0.0343 (inactive) | -0.187 | -0.639 (inactive) | -0.408 (inactive) | 1.72 (inactive) | 0.916 (inactive) | 0.419 (inactive) | -0.156 (inactive) | -0.284 (inactive) | 0.261 | 0.417 |
| CCOC(=O)C[C@H]1[C@H](OC(=O)c2ccc(-c3ccccc3)cc2)[C@@H](NC(=O)c2ccc(-c3ccccc3)cc2)c2cc(OCCCO)ccc2N1C(=O)c1ccccc1 | -0.555 | -0.132 | -0.134 | 0.125 | -0.473 | 0.642 | -0.45 (inactive) | 0.812 | 0.0869 | -0.769 (inactive) | -0.697 | 1.36 (inactive) | -1.01 (inactive) | -0.0085 (inactive) | 0.0307 (inactive) | 0.795 (inactive) | -0.168 (inactive) | -0.331 (inactive) | -0.967 | 0.0766 |
| COC(=O)C1(CC(C)C)C=C2C(=C(C)C(=O)C2C)CN1 (stereo not given) | -1.23 | -0.291 | -1.14 | -0.945 | -1.77 | -1.04 | -1.83 (inactive) | 0.147 | -0.92 | -0.726 (inactive) | -1.23 | 1.84 (inactive) | -1.78 (inactive) | -1.11 (inactive) | 0.715 (inactive) | 0.386 (inactive) | -0.43 (inactive) | -0.078 (inactive) | -1.8 | 0.0408 |
| C=C(CC1([C@@H](NP(=O)(c2ccccc2)c2ccccc2)[C@H]2C[C@@H]2CCCC)CC1)c1cccc(OC)c1 | -1.61 | -0.803 | -0.96 | -3.47 | -4.72 | -1.28 | -0.532 (inactive) | -0.799 | -0.366 | 6.21 (inactive) | 2.56 | 2.17 (inactive) | 1.08 (inactive) | -0.0873 (inactive) | 0.0944 (inactive) | 1.61 (inactive) | -0.283 (inactive) | -0.216 (inactive) | 3.23 | 0.219 |
| [N-]=[N+]=NCc1ccccc1[C@H]1OC(c2ccc(OCCCO)cc2)=N[C@@]1(Cc1ccccc1N=[N+]=[N-])C(=O)O | -0.374 | -1.69 | 0.312 | -0.934 | -0.984 | -2.04 | 0.0914 (inactive) | -0.763 | -0.596 | 0.216 (inactive) | 0.539 | -4.15 (inactive) | 0.119 (inactive) | -0.862 (inactive) | 0.535 (inactive) | -0.123 (inactive) | -0.539 (inactive) | -0.779 (inactive) | -0.0412 | 0.166 |
| C=CCOC(=O)[C@H]1[C@@H]2C(=O)O[C@@H](c3ccccc3)[C@@H](c3ccccc3)N2[C@@H](c2ccc(OCCOC(=O)[C@H]3C[C@H]4C(=O)NCC(=O)N4[C@H]3c3ccc(O)cc3)cc2)[C@]12C(=O)Nc1ccccc12 | -0.759 | 0.645 | -1.05 | 0.117 | -0.259 | -1.42 | 0.962 (inactive) | -0.356 | -0.821 | 0.729 (inactive) | -0.0886 | 1.1 (inactive) | 1.02 (inactive) | 0.814 (inactive) | 0.916 (inactive) | 2.99 (inactive) | 0.504 (inactive) | -0.0754 (inactive) | 1.72 | -0.202 |

Reference: PubChem BioAssay
